# Experimental data: the supplement of paper PMC6555819
# Columns and labels:
# Experiment in all cases: PBM binding z-score (relative to random genomic background probes); higher = stronger binding; sequences stand for … in GC…GCGATTGACAGCGTAGAATGAAGG
# [1] = system: FXR:RXRa (NR concentration 270 nM, RXRa partner concentration 90 nM)
# Summary of the method: (§1)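 Probes were double-stranded and carried 34-nt variable regions with direct-repeat seeds, single-nucleotide variants, half-site ablations and random human genomic background sequences, printed on custom Agilent 4×180K protein-binding microarrays. Arrays were incubated 1 h with ligand-free nuclear receptor dimers in PBS pH 7.4, 2% milk, 0.02% Triton X-100, 1 mM DTT, 0.2 mg/mL BSA and 0.4 mg/ml salmon testes DNA. Antibodies against each partner (one per run) detected binding, and scanned fluorescence was regression-normalized. Binding z-scores use the random background probes as reference.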
# [2] = system: LXRa:RXRa (NR concentration 270 nM, RXRa partner concentration 90 nM)
# Summary of the method: as §1
# [3] = system: LXRa homodimer (NR concentration 270 nM)
# Summary of the method: as §1
# [4] = system: LXRb:RXRa (NR concentration 270 nM, RXRa partner concentration 90 nM)
# Summary of the method: as §1
# [5] = system: LXRb homodimer (NR concentration 270 nM)
# Summary of the method: as §1
# [6] = system: PPARa:RXRa (NR concentration 270 nM, RXRa partner concentration 90 nM)
# Summary of the method: as §1
# [7] = system: PPARg:RXRa (NR concentration 180 nM, RXRa partner concentration 90 nM)
# Summary of the method: as §1
# [8] = system: PPARg:RXRa 270nM:90nM, anti-RXR (NR concentration 270 nM, RXRa partner concentration 90 nM)
# Summary of the method: as §1
# [9] = system: PPARg:RXRa 30nM:10nM, anti-RXR (NR concentration 30 nM, RXRa partner concentration 10 nM)
# Summary of the method: as §1
# [10] = system: PPARg:RXRa 90nM:30nM, anti-RXR (NR concentration 90 nM, RXRa partner concentration 30 nM)
# Summary of the method: as §1
Sequence,PBM binding z-score [1],PBM binding z-score [2],PBM binding z-score [3],PBM binding z-score [4],PBM binding z-score [5],PBM binding z-score [6],PBM binding z-score [7],PBM binding z-score [8],PBM binding z-score [9],PBM binding z-score [10]
GATACAGGCTCAAGGCCAGAGTACGCGTATTGAT,-0.696,-0.88,-0.571,-1.04,-0.938,-0.602,0.777,0.34,-0.217,-0.0733
ATATGTAGGTTATCGGGTCGTTCAGTTTGCGCAT,1.16,1.68,0.76,1.73,0.781,3.79,5,4.95,2.24,4.25
CGAACTAGGTCAAGGACAGCGAATCTCCGCACGC,3.45,2.27,0.194,1.27,-0.45,4.72,7.46,6.26,3.42,5.68
CCTTACGCGTCACTGACAGGTTATAGCATTTGGA,0.188,0.449,0.568,0.697,0.644,0.558,0.31,0.128,0.0399,0.241
ACTATTAGTTGAGACGAGGGCAACCGGTAGGTTG,0.623,0.318,0.134,0.06,-0.0535,0.319,0.685,-0.0601,-0.0682,0.00323
TAGCCTAGGTCAGGCGGGCCAGTATAGTGTCGGC,1.07,0.958,-0.477,0.401,-0.892,1.55,0.363,0.51,-0.814,-0.109
AGTCAAAGTTCAGGACGAGGTAAGGTAAAGCACG,4.31,3.87,1.46,1.95,0.293,3.46,4.39,5.12,2.13,4.27
ACTAGCAGGACAAGTTTGGGTCACTCAAACAAAG,0.14,0.146,-0.00824,0.621,-0.0447,1.36,0.27,0.0968,-0.0869,-0.0203
ATATGTAGGTTCGCTGGGGTCATTCAGACTAGGC,4.11,3.93,1.89,4.28,1.4,4.69,2.95,3.83,1.2,2.91
AGTCAAAGTTCAGGACGAGCTAACGTAAAGCACG,3.87,3.76,0.971,1.55,0.0911,3.08,4.04,4.89,2.01,4.19
TCATGTAGATCAGCAGGTTAAGAAAGCTGGCCAA,-0.0707,0.39,-0.338,0.259,-0.58,0.606,-0.175,1.5,2.67,2.16
CGAACGAGGGCATGAGATGATAGCAAATGCCGAT,0.416,0.173,0.0308,-0.0144,-0.705,1.22,1.5,0.73,0.325,0.278
CGTCCAAGGTCAGCAGGTCAGGGAAAGCGACGTG,5.75,3.75,0.358,3.11,-0.252,4.79,4.23,4.7,1.38,3.21
AGAACGAGGCCACGCTGAGTTGATAGCAGAGTAG,0.0545,-0.515,-0.521,-0.809,-0.992,0.356,0.903,0.196,-0.0987,0.189
CCTACTGGGCCCCGAAAGGTCATTGATTCAGTGA,3.17,4.07,4.02,3.98,0.0468,3.93,1.14,2.68,0.29,1.58
AGAATGAGGGTAAGATCAGGGAAACAGAATACAT,0.539,0.166,0.147,0.566,0.276,0.918,0.981,0.698,0.455,0.409
TTACCGAGGTGAGCTGAGGTCGTTGATCCAACTC,1.71,1.73,-0.575,1.16,-0.881,2.03,0.345,0.915,-0.318,0.221
GCTAGTTAGTCAGTAAAAGGTCACACACCGGTCG,3.12,4.12,4.46,3.91,0.32,4.56,3.96,5.48,3.89,5.04
CCTCGGAGAACAACAGGAGGTCAGAGCTGCCAGA,0.847,1.87,1.86,1.46,-0.303,1.82,0.213,-0.135,-1.02,-0.29
CGAACGAGGGCATGAGTTGATAGGAAATGCCGAT,0.317,0.134,-0.459,-0.00432,-0.811,1.27,1.61,1.43,0.315,0.987
TCTCGGAGGACACGAAGGTCAGATCTTTCCAGAG,1.76,1.41,1.09,1.64,-0.544,1.98,0.475,1.77,2.61,2
CGTCAAAGTTCACGGTAACGTAACAGAAAGCAGC,7.1,6.15,2.53,4.09,0.842,5.42,6.18,6.59,3.33,5.36
CCGACTGGGCCAAGGTCATTGATCAGTCAAAGCA,2.94,2.76,0.884,2.65,-1.02,3.83,2.29,3,0.61,2.11
GCGCGGAGGACAAGGTCAGAGCTTTGTCCGTAGA,1.64,1.37,-0.378,1.01,-1.25,2.27,0.135,1.16,-0.943,0.36
TCTATTAGTGGATTAGGGCAACCGAAACAGCGGA,0.803,0.521,0.262,0.532,0.78,0.571,0.412,1.68,3.07,2.64

Sequence,PBM binding z-score [1],PBM binding z-score [2],PBM binding z-score [3],PBM binding z-score [4],PBM binding z-score [5],PBM binding z-score [6],PBM binding z-score [7],PBM binding z-score [8],PBM binding z-score [9],PBM binding z-score [10]
CGAACTAGATCAGAACAGGACAGTGAAGGATGAT,-0.267,-0.369,-0.16,-0.794,-0.0768,-0.51,0.886,-0.506,0.112,-0.125
GCTGCTAGGTCAATTGATGGTCAGCTAAAGCTCG,2.8,2.21,-0.0789,1.47,0.292,2.93,1.36,1.87,-0.0907,1.18
AGAATGATGTTATTAAGATCAGGGAATTGCGGTC,-0.0815,-0.447,6.67e-05,-0.339,-0.205,0.0831,0.179,-0.306,-0.179,-0.208
ACAGACAGGTGAGTGAAGGTAACTCAACTGGACG,0.515,-0.0792,-0.448,-0.39,-0.735,-0.0249,0.821,0.143,0.0922,-0.0513
TCTATTAGTTGAAGGGCAACCGCCGAGTCCGTTT,0.913,0.871,0.578,0.586,0.231,0.935,-0.454,2.19,3.81,2.91
TAGCCTAGGTCATTAGGCCAGTATAGTACGCATC,3.64,2.91,0.7,1.88,0.111,3.31,3.34,3.34,1.05,2.14
ACTAGCAGGCCAAGTTTGGGTCATTCAAACAAAG,0.394,0.425,-0.172,0.818,-0.545,1.8,0.0288,0.215,-0.284,-0.177
CGTCCAAGGTCAGCTGGTCAGTGAAAGCGACGTG,5.24,3.28,-0.407,2.31,-0.208,3.99,2.08,2.85,0.432,1.47
CCTTACGGGTCACTCCAGGTTATAACATCGGAGT,4.88,7.46,2.11,5.8,0.0817,4.74,3.9,3.91,1.29,2.8
ATCTGTAGGTAAAAGTTCAGTGAATCCCGAGGAT,0.442,1.21,0.955,0.989,0.43,4,8.09,7.62,7.35,8.71
CCTACTGAGCCATCAGGTCATTGATATCAACGTT,1.58,1.47,2.08,2.26,0.649,1.79,0.302,0.843,0.137,0.472
GATACAGGGGCAGCTAGAGGCCAGAGTATGGAAA,0.0694,0.017,-0.177,0.453,-0.405,0.26,0.483,0.296,-0.0735,-0.078
ATCTCTAGGTAAAGATCGTTCAGTGAATGCAAAT,-0.176,1.87,-0.123,0.339,0.387,0.218,0.287,0.923,0.249,0.749
CCTACTAGGTCAATGGTCAGCTAAAGCAGCTCGC,3.38,2.41,0.529,1.87,0.47,4.62,8.83,7.23,6.92,7.71
TCTCGTAGATCAATAGAGGTTAAGAAAGTGCGCT,0.399,3.34,0.504,1.71,-0.598,1.62,-0.218,1.6,2.83,2.12
GCAGATAGGTAATACAAGGTGAAAGTCCGATTGT,1.42,2.24,0.134,0.475,-0.791,1.04,0.544,0.592,0.199,0.421
CCGACTGCGGCAGAAAGGTTACCATACCATCCGG,0.417,0.665,-0.0134,1.08,-0.692,1.85,1.33,2.53,0.645,2.19
CCTACTGGGCCAAAAAGGTCATTGACGCCGATAA,3.87,4.62,2.87,4.33,0.108,4.61,3.21,4.25,1.8,3.54
CCTTACGGGTAAAGGTTATAGCACGGGTGGTACG,1.2,1.69,0.37,1.19,-0.173,3.02,2.95,4.67,2.06,3.73
CCGACTGGGGCAAGGTTACCATAACGCACAGCCA,0.287,0.668,-0.166,0.835,-1.25,2.12,2.78,3.43,1.23,2.86
ATATGTAGGTTATCGGGTCAATCAGTTTGCGCAT,3.33,3.31,1.36,2.99,1.1,4.99,7.6,6.41,3.84,5.93
ATCTCTAGGTAACAAGTTCAGTGAAAGAGAGGAC,0.883,1.09,0.507,0.886,1.21,1.82,1.52,1.92,0.986,1.73
CCTGCTAGGTGAATGGTCAGCTAAAGCAGCTCGC,-0.48,-0.375,-0.807,-0.625,-0.989,1.25,2.89,4.11,2.1,3.81
CCTACTGGGCCAAGGTCATCGATCAGTCAAAGCA,3.48,3.15,0.707,2.74,-0.415,4.23,4.52,4.7,2,4.15
